# Measurements published in ChEMBL document CHEMBL4513146, “CO-ADD screening of Karazin Kharkiv National University (Ukraine) compounds”.
# Measured potencies and affinities stand elsewhere.
# Key:
# Staphylococcus aureus = settings: Concentration 32 ug.mL-1;; ASSAY_TEST Inhibition of Bacterial Growth; detection method Absorption (OD600); MEDIA CAMHB; plate type 384well; NBS; CORNING #3640; time 18 hr
# Escherichia coli = settings: Concentration 32 ug.mL-1;; ASSAY_TEST Inhibition of Bacterial Growth; detection method Absorption (OD600); MEDIA CAMHB; plate type 384well; NBS; CORNING #3640; time 18 hr
Compound,Inhibition (Staphylococcus aureus) [%],Inhibition (Escherichia coli) [%]
O=C(CSc1nnc2c(=O)n(-c3ccccc3)ccn12)Nc1ccccc1F,8.41,1.53
COc1cccc(CN(c2ccc(F)c(F)c2)S(=O)(=O)c2cccn3c(C)nnc23)c1,17.08,2.94
Cc1cccc(Cn2nc3c(=O)n(-c4cccc(Cl)c4C)ccn3c2=O)c1,-1.78,-16.69
CCc1ccccc1NC(=O)Cn1nc2cc(C)nc(Nc3ccc(F)c(C)c3)n2c1=O,-15.94,-1.7
COc1ccccc1-n1ccn2c(SCC#N)nnc2c1=O,15.53,0.38
CCOC(=O)c1ccccc1NC(=O)Cn1nc2c(Sc3ccccc3)nccn2c1=O,8.61,-3.65
O=C(CSc1nc2ccccc2n2cnnc12)Nc1cc(C(F)(F)F)ccc1Cl,6.84,-4.72
CC1CCCN(c2nccn3c(=O)n(CC(=O)Nc4ccc5c(c4)OCO5)nc23)C1 (stereo unspecified),-13.51,-11.79
O=C(Cn1nc2c(SC3CCCCC3)nccn2c1=O)Nc1ccccc1F,2.83,-6.05
CCc1ccc(N(Cc2ccccc2)S(=O)(=O)c2cccn3cnnc23)cc1,5.64,-1.12
COc1cc(OC)c(NC(=O)Cn2nc3ccc(Sc4cccc(F)c4)nn3c2=O)cc1Cl,4.57,-1.59
O=C(Cn1nc2c(=O)n(-c3ccc(Br)cc3)ccn2c1=O)Nc1cc(F)ccc1F,4.89,0.34
CCC(C)NC(=O)c1ccc2c(=O)n(C3CC3)c3nn(CC(=O)NC(C)C)c(=O)n3c2c1 (stereo unspecified),10.01,-2.07
COC(=O)c1cccc(NC(=O)Cn2nc3ccc(-c4ccccc4)nn3c2=O)c1,-7.92,-13.96
COc1ccc(-c2cc3c4nnc(SCC(=O)NCc5ccccc5)n4ccn3n2)cc1,-8.9,-21.63
COc1ccc(NC(=O)CSc2nnc3c(=O)n(-c4ccccc4)ccn23)cc1OC,9.52,-7.32
CC(C)c1nnc2c(=O)n(CC(=O)Nc3ccc(Cl)cc3)c3ccccc3n12,11.52,1.04

Compound,Inhibition (Staphylococcus aureus) [%],Inhibition (Escherichia coli) [%]
CC(C)Cn1c(=O)c2sccc2n2c(=O)n(CC(=O)NC(C)(C)C)nc12,-11.52,-13.32
N#Cc1ccc(NC(=O)Cn2nc3c(SCc4ccc(Cl)cc4)nccn3c2=O)cc1,9.38,-2.23
CCc1ccc(N(Cc2cc(F)cc(F)c2)S(=O)(=O)c2cccn3c(C)nnc23)cc1,-13.36,-0.39
CC(C)c1ccc(NC(=O)CSc2nc3ccccc3n3cnnc23)cc1,8.55,-4.05
CCc1nnc2ccc(S(=O)(=O)N(Cc3ccc(OC)c(F)c3)c3ccccc3)cn12,-14.1,-2.03
CCOC(=O)c1ccc(NC(=O)Cn2nc3c(Oc4ccccc4)nccn3c2=O)cc1,-0.24,-4.26
COc1ccc(NC(=O)Cn2nc3c4cc(-c5ccc(C)cc5)nn4ccn3c2=O)cc1,-5.75,-1.43
O=C(Cn1nc2ccc(-c3ccccc3)nn2c1=O)NC1CCCCC1,8.4,-1.26
COc1cc(NC(=O)Cn2nc3c4c5c(sc4ncn3c2=O)CCCC5)cc(OC)c1,-0.84,-8.54
CCc1cccc(NC(=O)Cn2nc3c(Sc4ccc(C)cc4C)nccn3c2=O)c1,-6.82,-19.78
Cc1ccc(NC(=O)Cn2nc3c(N4CCCC(C)C4)nccn3c2=O)cc1C (stereo unspecified),-5.07,-2.82
COc1cc(NC(=O)Cn2nc3c(Oc4ccccc4)nccn3c2=O)cc(OC)c1,11.4,1.31
O=C(Cn1nc2ccc(-c3ccc(Cl)cc3)nn2c1=O)Nc1ccccc1,-4.65,-11.42
COc1ccc(NC(=O)Cn2nc3c(N4CCOCC4)nccn3c2=O)cc1Cl,10.11,-1.05
O=C(Cn1nc2c(SC3CCCCC3)nccn2c1=O)NCc1ccc(F)cc1,3.45,-3.55
Cc1ccc(-c2cc3c4nn(CC(=O)Nc5ccc(F)cc5Cl)c(=O)n4ccn3n2)cc1,-0.44,-5.61
